Pf growth 48h: Primary qHTS for delayed death inhibitors of the malarial parasite plastid, 48 hour incubation; Potency, µM (series often up to 28.7 µM), usual class: inhibitors; P. falciparum luciferase growth in erythrocytes, 48 h; actives 5.9% (n = 310,000)
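Erythrocytes infected with P. falciparum carrying an integrated firefly luciferase reporter (2% hematocrit, 0.1% parasitemia final) were exposed to compounds in RPMI 1640 with 0.5% Albumax at 37 C, 5% CO2. Growth inhibition was scored as reduced luminescence.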
Shiga toxin inh: A qHTS for Small Molecule Inhibitors of Shiga Toxin. actives 9.2% (n = 290,000). AID 2315, 2010. Vero cells, Shiga toxin protein synthesis inhibition reporter. inhibition, % at 38.7 µM; in the data active = inhibition mostly above about 28%, no sharp cut-off; inactive = mostly below about 43%
Cycloheximide cs: Cycloheximide Counterscreen for Small Molecule Inhibitors of Shiga Toxin | cell reporter, cycloheximide protein synthesis inhibition counterscreen | max response, % | actives 12% (n = 300,000) | AID 2314, 2010; in the data active = max response mostly above about 13%, no sharp cut-off; inactive = mostly below about 14%; note: read at 38.3 µM for the half of the compounds with a filed dose
NS1 function inh: qHTS Assay for Inhibitors of Influenza NS1 Protein Function | AID 2326, 2010 | Potency, µM (titrated, usually from 46.1 µM) | actives 0.4% (n = 270,000); calls by dose curve; note: actives are rising curves; nearly all actives have a fitted effect of over 50% in size
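OD600 was taken as the measure of yeast growth restored by compound in an NS1-expressing S. cerevisiae strain. Cells had been washed out of glucose medium and diluted 1:100 into galactose -URA medium, pH 6.0.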
Pf growth 96h: Primary qHTS for delayed death inhibitors of the malarial parasite plastid, 96 hour incubation; P. falciparum luciferase reporter growth, 96 h; Potency, µM (doses to about 28.7 µM), usual class: inhibitors; actives 6.9% (n = 320,000)
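Two-generation exposure (96 h) targets delayed-death phenotype. Reporter parasites carrying integrated firefly luciferase, in red cells at 2% hematocrit and 0.05% parasitemia final, kept at 37 C, 5% CO2; luminescence loss indicates inhibition.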
SARS PLpro yeast: qHTS of Yeast-based Assay for SARS-CoV PLP; actives 0.19% (n = 330,000); S. cerevisiae expressing SARS-CoV PLpro, growth rescue; AID 485353, 2010; Potency, µM (series often up to 32.9 µM), hits mostly activators; calls by dose curve; note: nearly all actives have a fitted effect of over 55% in size
Each line names hits and unclear results; the compound was inactive in the other large screens. Most compounds without a hit are left out; they make up all but 21% or so of the library. Unless noted, calls come from the whole dose curve; as a rule, active = well fitted inhibition curve with a large enough effect; inconclusive = small, poorly fitted or top-dose-only effect, or another doubt; inactive = no such curve, though single readings can be large or run the other way.

COc1ccc(-c2cc(C(=O)NCC3CCCO3)c3cc(C)ccc3n2)cc1 (stereo not drawn)	Cycloheximide cs 18, Pf growth 96h inconclusive
CC(C)Oc1ccccc1/C=N/NC(=O)c1ccc(F)cc1	Shiga toxin inh 20, Cycloheximide cs 27
O=C1c2ccccc2C(Nc2ccc3c(c2)OCCO3)N1c1ccc(Cl)cn1 (stereo not drawn)	Cycloheximide cs 9.9 (no result: Pf growth 48h)
COc1cc(/C=N\Nc2nncn2N)ccc1OC(C)=O	Cycloheximide cs 17, Pf growth 96h 0.93µM
S=C(Nc1ccc2c(c1)OCO2)N1CCN(Cc2ccco2)CC1	Shiga toxin inh 28, Cycloheximide cs 20
CC1CN(S(=O)(=O)c2cccc(C(=O)NCc3ccco3)c2)CC(C)O1 (stereo not drawn)	Pf growth 96h inconclusive (no result: Shiga toxin inh, Cycloheximide cs, NS1 function inh)
CCOC(=O)N1CCN(CC(=O)Nc2ccc([N+](=O)[O-])cc2C(=O)Nc2ccccc2F)CC1	Pf growth 48h 12µM, Pf growth 96h inconclusive
Cc1cccc(Nc2cc(=O)n(C)c(=O)[nH]2)c1	Pf growth 96h inconclusive
NC(=O)c1c(NC(=O)c2ccc(F)cc2Cl)sc2c1CCC2	Shiga toxin inh 31, Cycloheximide cs 25
NC12CC3CC(C1)CC(CO)(C3)O2	Pf growth 96h 8.3µM
Cc1cccc(OCC(O)CN2CCOCC2)c1 (stereo not drawn)	Pf growth 96h inconclusive
CC1(C)CC(N(Cc2ccc(F)cc2)C(=O)c2ccc(F)cc2)CCO1 (stereo not drawn)	none
Oc1ccc(C23CC4CC(CC(C4)C2)C3)cc1O	Pf growth 48h 5.2µM, Pf growth 96h 7.4µM
CN(CC(=O)Nc1cccc(F)c1)C(=O)CCc1nc2ccccc2c(=O)[nH]1	none (no result: Shiga toxin inh, Cycloheximide cs, NS1 function inh)
COC(=O)c1cc(C(=O)OCC(=O)NC2CCCC2)cc([N+](=O)[O-])c1	none (no result: Pf growth 48h)
COC(CNC(=O)CCc1c(C)nc2c(-c3ccccc3)c(C)nn2c1C)OC	none
Cc1nn(-c2ccccc2)c(C)c1CN	Pf growth 96h inconclusive
O=C(N/N=C/C=C/c1ccccc1)c1n[nH]c2c1CCC2	Cycloheximide cs 15 (no result: Pf growth 48h)
O=C(N/N=C(\Cc1ncc[nH]1)c1ccccc1)c1ccccc1	Pf growth 96h inconclusive (no result: NS1 function inh)
CC(C)(C)c1csc(NC(=O)c2ccccc2O)n1	Shiga toxin inh 39, Cycloheximide cs 32
COc1ccc(C(C(=O)NC2CCCCC2)N(C(=O)CCl)c2ccc(Cl)cc2)cc1 (stereo not drawn)	Pf growth 96h 3.7µM
COc1ccc(CNC(=O)COC(=O)c2ccc3c(c2)OCCO3)cc1	none (no result: Pf growth 48h)
O=C(NCc1cccc(C(F)(F)F)c1)c1ccc2c(c1)OCO2	Cycloheximide cs 10, Pf growth 96h inconclusive
COc1ccc(N(CC(=O)NC(C)C)S(=O)(=O)c2ccc(NC(C)=O)cc2)cc1	Pf growth 96h inconclusive (no result: Pf growth 48h)
O=C(/C=C/c1ccco1)Nc1ccccc1C(=O)O	Pf growth 96h inconclusive
O=C(NC12CC3CC(CC(C3)C1)C2)N1CCN(C(=O)C2CCCO2)CC1 (stereo not drawn)	Cycloheximide cs 11.2
Cn1cccc1-c1cc(C(=O)N/N=C/c2ccc(F)cc2)[nH]n1	none
O=C(Cc1ccc(S(=O)(=O)N2CCOCC2)s1)NNC(=O)c1ccccc1Cl	Pf growth 96h inconclusive (no result: Shiga toxin inh, Cycloheximide cs, NS1 function inh)
O=C(Nc1cccnc1)c1ccc(C(=O)Nc2cccnc2)cc1	Pf growth 96h inconclusive
COCCN(C(=O)COC(=O)C1CC1)c1c(N)n(Cc2ccccc2)c(=O)[nH]c1=O	none (no result: Shiga toxin inh, Cycloheximide cs, NS1 function inh)
C=CC[C@H](CC(=O)N(CCO)Cc1ccccc1)C(=O)N[C@H](C)COC(=O)[C@@H](CC=C)CC(=O)OC(C)(C)C	none (no result: Pf growth 48h, Shiga toxin inh, Cycloheximide cs, NS1 function inh, Pf growth 96h)
S=C(NCc1ccco1)N1CCN(Cc2ccco2)CC1	none
O=C(NNC(=O)c1cccs1)c1csc(N2CCOCC2)n1	none (no result: Shiga toxin inh, Cycloheximide cs, NS1 function inh)
CC(C)(CNS(=O)(=O)c1cccs1)N1CCOCC1	none (no result: Pf growth 48h, Shiga toxin inh, Cycloheximide cs, NS1 function inh, Pf growth 96h)
O=C(CSc1nnnn1-c1cccc(Cl)c1)Nc1ccc2c(c1)CCC2	Pf growth 96h 1.85µM
CCC(Cc1ccccc1)NC(=O)CN(C)S(=O)(=O)c1ccc2c(c1)c(=O)n(C)c(=O)n2C (stereo not drawn)	Pf growth 96h 7.4µM (no result: Pf growth 48h)
COC(=O)NCC(C)OC(=O)Nc1ccc(Cl)cc1 (stereo not drawn)	Shiga toxin inh 55, Pf growth 96h inconclusive
COc1cccc(/C=N/NC(=O)Cn2nc([N+](=O)[O-])cc2C)c1	Pf growth 48h inconclusive
NC(=O)c1csc(-c2ccc(CO)o2)n1	none (no result: Pf growth 48h, Shiga toxin inh, Cycloheximide cs, Pf growth 96h, SARS PLpro yeast)
Cc1cc(C)nc(Oc2ccc(Br)cc2Br)n1	Shiga toxin inh 77.1, Cycloheximide cs 25.2
COc1ccc(OC)c(NC(=O)CN2C(=O)NC3(CCOc4ccccc43)C2=O)c1 (stereo not drawn)	Pf growth 96h inconclusive (no result: Pf growth 48h)
Cc1ccc(O)c(C(=O)c2cc(C#N)c(=O)n(Cc3ccccc3)c2)c1	none (no result: NS1 function inh)
CSc1ccc(S(=O)(=O)N2CCC(C(=O)Nc3ccccc3C(F)(F)F)CC2)cc1	Pf growth 96h inconclusive
COc1cc(/C=N/Nc2ccccc2)ccc1O	Pf growth 48h inconclusive, Pf growth 96h 10µM
COc1cc2c(cc1NC(=O)c1cccnc1)CCCC2	Cycloheximide cs 20, Pf growth 96h inconclusive
Cc1ccccc1S(=O)(=O)Cc1ccc(C(=O)NCc2cccnc2)o1	Pf growth 96h 9.3µM
COc1ccccc1/C=N/NC(=O)c1ccc(N(C)S(=O)(=O)c2ccccc2)cc1	none (no result: NS1 function inh)
COc1ccc(CC(=O)Nc2nc(-c3cc(OC)ccc3OC)cs2)cc1	Pf growth 96h inconclusive
CCCCn1c(N)c(N(CC(C)C)C(=O)c2cccc(S(=O)(=O)N(C)c3ccc(C)cc3)c2)c(=O)[nH]c1=O	Pf growth 48h 6.57µM, Pf growth 96h inconclusive (no result: Shiga toxin inh, Cycloheximide cs, NS1 function inh)
O=C(N/N=C/c1ccc([N+](=O)[O-])o1)C1CC1	Pf growth 96h 4.1µM
O=C(COC(=O)c1ccccn1)Nc1nc(-c2cccc([N+](=O)[O-])c2)cs1	Cycloheximide cs 18
S=C(Nc1ccc(Nc2ccccc2)cc1)NC1CCCCCC1	none
O=S1(=O)Cc2cc3ccccc3cc2C1	none
O=C(CSc1ccc2c(c1)OCCO2)N1CCN(c2ccccc2O)CC1	Pf growth 48h inconclusive, Pf growth 96h 7.4µM (no result: Shiga toxin inh, Cycloheximide cs, NS1 function inh)
O=C(O)c1cc(C(=O)C(=O)c2cc(C(=O)O)c(O)c3ccccc23)c2ccccc2c1O	none (no result: Pf growth 48h, Shiga toxin inh, Cycloheximide cs, Pf growth 96h, SARS PLpro yeast)
COC(CN(C(=O)CCl)C(C(=O)NC1CCCCC1)c1ccccc1C)OC (stereo not drawn)	Pf growth 48h 15µM, Pf growth 96h inconclusive
Cn1cnnc1SCC(=O)c1ccc2c(c1)OCO2	none (no result: Pf growth 48h)
NNC(=O)CNC(=O)c1ccccc1F	none
O=C(CN1CCN(Cc2ccccc2)CC1)Nc1ccc([N+](=O)[O-])cc1C(=O)Nc1ccccc1F	Pf growth 48h 10µM, Pf growth 96h inconclusive
Cc1cc(C)n2nc(CNS(=O)(=O)c3ccc(F)c(C)c3)nc2n1	none
Cc1cccc(C(=O)NCCCNC(=O)c2ccco2)c1	Pf growth 96h inconclusive
CCC(=O)N(CCC(c1ccc(C)cc1)c1ccco1)Cc1ccco1 (stereo not drawn)	Pf growth 48h 2.33µM, Pf growth 96h inconclusive
COc1ccccc1CN1CCNC(=O)C1CC(=O)NCC1CCOCC1 (stereo not drawn)	Pf growth 96h 9.3µM

High-throughput results: PubChem BioAssay, National Center for Advancing Translational Sciences (NCATS)
